{"source": "PubChem BioAssay (EPA / NIEHS)", "note": "“And” between values parts separate entries of the source, which are not always exact repeats. Equal entries are not always repeated. Results filed as inconclusive are left out. A structure can be active in one record and inactive in another. The source made the active and inactive calls. Rule for the calls: active = hit-call score of the fitted dose curve at least 0.9, where 1 is the maximum; inconclusive = response in the unintended direction; inactive = score below 0.9.", "data": [{"target": "human AMP-activated Protein Kinase, alpha 1 (AMPKa1), PRKAA1 (gene 5562) (UniProt Q13131)", "sequence (Q13131 whole entry, looked up)": "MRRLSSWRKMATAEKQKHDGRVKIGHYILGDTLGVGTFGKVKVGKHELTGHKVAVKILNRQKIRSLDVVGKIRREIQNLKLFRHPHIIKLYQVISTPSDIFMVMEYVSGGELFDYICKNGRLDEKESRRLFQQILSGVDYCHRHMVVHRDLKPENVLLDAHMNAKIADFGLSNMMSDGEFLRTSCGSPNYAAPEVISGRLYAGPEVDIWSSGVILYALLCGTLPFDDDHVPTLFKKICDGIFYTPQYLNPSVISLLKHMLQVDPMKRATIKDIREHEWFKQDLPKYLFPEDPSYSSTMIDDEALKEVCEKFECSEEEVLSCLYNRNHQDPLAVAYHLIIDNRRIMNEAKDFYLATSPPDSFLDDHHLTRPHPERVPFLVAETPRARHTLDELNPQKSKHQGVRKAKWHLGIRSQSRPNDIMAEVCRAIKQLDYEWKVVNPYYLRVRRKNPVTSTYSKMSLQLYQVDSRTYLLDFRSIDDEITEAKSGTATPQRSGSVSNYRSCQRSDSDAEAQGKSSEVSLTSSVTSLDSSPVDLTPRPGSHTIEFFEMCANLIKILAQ", "assay": "NVS_ENZ_hAMPKa1: NovaScreen (NVS) Enzymatic Assay for human AMP-activated Protein Kinase, alpha 1 (AMPKa1) (AID 2283130)", "experimental": "NVS_ENZ_hAMPKa1 is a biochemical, single-readout assay that uses extracted gene-proteins in a cell-free assay. Measurements were taken 1 hour after chemical dosing in a 384-well plate.NVS_ENZ_hAMPKa1 is one of one assay component(s) measured or calculated from the NVS_ENZ_hAMPKa1 assay. It is designed to make measurements of enzyme activity, a form of enzyme reporter, as detected with fluorescence intensity signals by Fluorescence and electrophoretic mobility shift technology.Data from the assay component NVS_ENZ_hAMPKa1 was analyzed into 1 assay endpoint. This assay endpoint, NVS_ENZ_hAMPKa1, was analyzed in the positive analysis fitting direction relative to DMSO as the negative control and baseline of activity. Using a type of enzyme reporter, loss-of-signal activity can be used to understand changes in the enzymatic activity as they relate to the gene PRKAA1. Furthermore, this assay endpoint can be referred to as a primary readout, because this assay has produced multiple assay endpoints where this one serves a enzymatic activity function. To generalize the intended target to other relatable targets, this assay endpoint is annotated to the kinase intended target family, where the subfamily is serine/threonine kinase.\nBinding assays used specific radioligands (tritiated, iodinated) with non-radioactive competitive displacement ligands in agonist or antagonist protocols (as indicated) and various reference compounds and inhibitors to titrate specific binding to receptors and transporters. Most enzyme assays (CYPs, kinases, phosphatases, proteases, HDACs) used recombinant protein and specific substrates (fluorescence mostly, some colorimetric and radioactive) and inhibitors, followed by a biochemical separation of substrate and product. All assays for the biochemical HTS were initially run in duplicate at a single concentration (10 uM for CYP450 assays and 25 uM for all others). Assay-chemical combinations meeting a pre-defined threshold (e.g., 30% inhibition and other criteria defined below) were then run in singleton concentration-response format with maximum concentration of 20 uM for CYPs and 50 uM for all others. Each assay was run with positive and negative controls, and concurrent controls on every plate. The follow-up (secondary) screen tested active chemical-pairs in concentration series, as well as a few additional assays not tested in the primary screen, some selected negative inactives, and several cases re-run in the concentration series for confirmatory purposes.", "values": [{"compound": "COc1cc(C(=O)NC2CCN(C)CC2)ccc1Nc1ncc2c(n1)N(C1CCCC1)CC(F)(F)C(=O)N2C", "outcome": "inactive"}, {"compound": "CCCCCCCCCCCCc1ccccc1", "outcome": "inactive"}, {"compound": "CC/C(=C(\\c1ccccc1)c1ccc(OCCN(C)C)cc1)c1ccccc1", "AC50": "25.4 µM (active)", "outcome": "inactive"}, {"compound": "O=C(O)C1(C(=O)Nc2ccc(Cl)cc2Cl)CC1", "AC50": "7.12 µM (active)"}, {"compound": "CCN(CC)CCNc1ccc(CNC=O)c2sc3ccc(OC)cc3c(=O)c12", "outcome": "inactive"}, {"compound": "CCCCCCCCCCCCc1ccccc1S(=O)(=O)O", "AC50": "11.3 µM (active)"}, {"compound": "O=C1O[C@H]([C@@H](O)CO)C(O)=C1O", "outcome": "inactive"}, {"compound": "CCc1c(C(=O)NN2CCCCC2)nn(-c2ccc(Cl)cc2Cl)c1-c1ccc(Br)cc1", "outcome": "inactive"}, {"compound": "O=C(OCCCCCOC(=O)c1ccccc1)c1ccccc1", "outcome": "inactive"}, {"compound": "CNC(=O)[C@H]1O[C@@H](n2cnc3c(NCc4cc(Cl)ccc4OCc4cc(C)no4)ncnc32)[C@H](O)[C@@H]1N", "outcome": "inactive"}, {"compound": "S=C(S)NCCNC(=S)S.[Mn+2].[S-]C([S-])=NCCN=C([S-])[S-].[Zn+2]", "AC50": "1.87 µM (active) and 1.32 µM (active) and 2.26 µM (active)"}, {"compound": "CCN(CC)CCOc1ccc(C(=C(Cl)c2ccccc2)c2ccccc2)cc1", "AC50": "26.5 µM (active)"}, {"compound": "N[C@@H](Cc1cc(I)c(Oc2ccc(O)c(I)c2)c(I)c1)C(=O)O", "outcome": "inactive"}, {"compound": "Cc1ccc(N)cc1O", "outcome": "inactive"}, {"compound": "COc1cccc(-c2ccc(/C=C\\CN3CCCCCC3)cc2Cl)c1", "AC50": "34.6 µM (active)"}, {"compound": "COc1ccc(OC(F)(F)F)cc1CN[C@H]1CCCN[C@H]1c1ccccc1", "outcome": "inactive"}, {"compound": "CCC(C)N(C)C(=O)c1cc2ccccc2c(-c2ccccc2Cl)n1", "note": "(stereo not given)", "outcome": "inactive"}, {"compound": "COCC(C)OCC(C)O", "note": "(stereo not given)", "outcome": "inactive"}, {"compound": "O=C1c2ccccc2C(=O)N1CCc1noc(-c2ccc(CN3CCCCCC3)s2)n1", "outcome": "inactive"}, {"compound": "CC(C)CCCCCCc1ccc(O)cc1", "outcome": "inactive"}, {"compound": "NCCO", "outcome": "inactive"}, {"compound": "CCCCCC(=O)O", "outcome": "inactive"}, {"compound": "CN1C(=O)N(c2ccccc2Br)Cc2cnc(Nc3ccc4c(c3)OCC(CO)O4)nc21", "note": "(stereo not given)", "outcome": "inactive"}, {"compound": "O=c1[nH]cnc2c1ncn2[C@H]1CC[C@@H](CO)O1", "outcome": "inactive"}, {"compound": "CN(C)C(=O)NC1(c2ccccc2)CCN(CC[C@@]2(c3ccc(F)c(F)c3)CN(C(=O)c3ccccc3)CCO2)CC1", "outcome": "inactive"}, {"compound": "CCN(CC)C(=O)c1cc(S(=O)(=O)Cc2ccccc2)c(N2CCC(c3ccccc3)CC2)cc1N(CC)CCN(C)C", "AC50": "34.9 µM (active)"}, {"compound": "O=C(O)CCCCC(=O)O", "outcome": "inactive"}, {"compound": "CN(C)c1ccc(N=NS(=O)(=O)O)cc1", "outcome": "inactive"}, {"compound": "O=C(c1ccc(OCCN2CCCCC2)cc1)c1c(-c2ccc(O)cc2)sc2cc(O)ccc12", "AC50": "18.9 µM (active)"}, {"compound": "O=C(OCCOCCOC(=O)c1ccccc1)c1ccccc1", "outcome": "inactive"}, {"compound": "c1ccc(C[n+]2cccc3ccccc32)cc1", "outcome": "inactive"}, {"compound": "O=C(O)Cc1cc(I)c(Oc2ccc(O)c(I)c2)c(I)c1", "outcome": "inactive"}, {"compound": "C[Si]1(C)O[Si](C)(C)O[Si](C)(C)O[Si](C)(C)O1", "outcome": "inactive"}, {"compound": "CC(C)(C)c1ccccc1", "outcome": "inactive"}, {"compound": "S=C([S-])NCCNC(=S)[S-].[Mn+2]", "AC50": "8.83 µM (active)"}, {"compound": "CC1(C)NC(=O)NC1=O", "outcome": "inactive"}, {"compound": "CCOC(=O)C(C)(C)Oc1ccc(Cl)cc1", "outcome": "inactive"}, {"compound": "O=[N+]([O-])c1ccc(Cl)cc1", "outcome": "inactive"}, {"compound": "O=C(O)c1cccc(Oc2ccccc2)c1", "outcome": "inactive"}]}]}
